Assay results: PubChem BioAssay AID1159580 (chemical genetic matrix, 2015)
In all, about 5,500 compounds went through this assay and about 2,000 (36%) were called active. About 18% were inconclusive and are not listed. Rule as the data show it: active = normalized growth mostly below about 0.91 (no sharp cut-off); inconclusive = no clear call, values can overlap the other calls; inactive = mostly above about 0.92. The list shows a part of the results.

Assay: chemical genetic growth profiling, strain panel (AID 1159580);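 also: tested at 20 µM; growth read once vehicle control cultures reached saturation at 30 °C; 1 = growth at the plate median or of vehicle wells; lower values mean less growth of the strain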
Conditions: growth OD
[1] = S. cerevisiae deletion strains, locus YAL013W, strain DEP1, stronger effect = lower value
[2] = S. cerevisiae deletion strains, locus YBR229C, strain ROT2, stronger effect = lower value
[3] = S. cerevisiae deletion strains, locus YDL101C, strain DUN1, stronger effect = lower value
[4] = S. cerevisiae deletion strains, locus YDR150W, strain NUM1, stronger effect = lower value
[5] = S. cerevisiae deletion strains, locus YEL061C, strain CIN8, stronger effect = lower value
[6] = S. cerevisiae deletion strains, locus YGR078C, strain PAC10, stronger effect = lower value
[7] = S. cerevisiae deletion strains, locus YHR030C, strain SLT2, stronger effect = lower value
[8] = S. cerevisiae deletion strains, locus YHR087W, strain rtc3, stronger effect = lower value
[9] = S. cerevisiae deletion strains, locus YJL187C, strain SWE1, stronger effect = lower value
[10] = S. cerevisiae deletion strains, locus YJR043C, strain POL32, stronger effect = lower value
[11] = S. cerevisiae deletion strains, locus YJR075W, strain HOC1, stronger effect = lower value
[12] = S. cerevisiae deletion strains, locus YKL190W, strain CNB1, stronger effect = lower value
[13] = S. cerevisiae deletion strains, locus YLR039C, strain RIC1, stronger effect = lower value
[14] = S. cerevisiae deletion strains, locus YLR058C, strain SHM2 (second series), stronger effect = lower value
[15] = S. cerevisiae deletion strains, locus YLR085C, strain ARP6, stronger effect = lower value
[16] = S. cerevisiae deletion strains, locus YLR262C, strain YPT6, stronger effect = lower value
[17] = S. cerevisiae deletion strains, locus YML094W, strain GIM5, stronger effect = lower value
[18] = S. cerevisiae deletion strains, locus YMR219W, strain ESC1, stronger effect = lower value
[19] = S. cerevisiae deletion strains, locus YMR263W, strain SAP30, stronger effect = lower value
[20] = S. cerevisiae deletion strains, locus YMR307W, strain GAS1, stronger effect = lower value
[21] = S. cerevisiae deletion strains, locus YNL153C, strain GIM3, stronger effect = lower value
[22] = S. cerevisiae deletion strains, locus YNL298W, strain CLA4 (second series), stronger effect = lower value
[23] = S. cerevisiae deletion strains, locus YNL322C, strain KRE1, stronger effect = lower value
[24] = S. cerevisiae deletion strains, locus YNR030W, strain Alg12, stronger effect = lower value
[25] = S. cerevisiae deletion strains, locus YPL055C, strain LGE1, stronger effect = lower value
[26] = S. cerevisiae deletion strains, locus YPL241C, strain CIN2, stronger effect = lower value
[27] = S. cerevisiae deletion strains, locus YPR135W, strain CTF4, stronger effect = lower value
[28] = S. cerevisiae strains, strain wild type, stronger effect = lower value

Measured: normalized growth

Nc1ccc2nonc2c1N
active: S. cerevisiae deletion strains, locus YCL061C, strain MRC1, stronger effect = lower value 0.902 | [21] 0.919 | [24] 0.845
inactive: [1] 0.965 | [2] 0.96 | [3] 0.906 | S. cerevisiae deletion strains, locus YDL134C, strain PPH21, stronger effect = lower value 0.968 | [4] 0.941 | [5] 0.956 | [6] 0.933 | [7] 0.804 | [8] 0.993 | [9] 0.974 | [10] 0.951 | [11] 0.985 | [12] 0.983 | [13] 0.908 | [14] 0.967 | [15] 0.853 | [16] 0.902 | [17] 0.954 | [18] 0.982 | [19] 0.923 | [20] 0.882 | [22] 0.95 | [23] 0.988 | [25] 0.921 | [26] 0.919 | [27] 0.776 | [28] 0.955

Cc1ccc(Sc2ccc([N+](=O)[O-])cc2/C=C2\SC(=S)NC2=O)cc1
active: [5] 0.859 | [7] 0.615 | [13] 0.324 | [16] 0.744 | [20] 0.524 | [27] 0.553
inactive: [1] 0.963 | [2] 0.992 | [3] 0.99 | [4] 0.982 | [6] 0.98 | [8] 0.991 | [9] 1 | [10] 0.997 | [11] 0.976 | [12] 0.979 | [14] 0.999 | [15] 0.82 | [17] 0.897 | [18] 0.984 | [19] 0.978 | [21] 0.996 | [22] 0.887 | [23] 0.969 | [24] 0.903 | [25] 0.963 | [26] 0.924 | [28] 0.982

C#CCN[C@H](C)Cc1ccccc1
inactive: S. cerevisiae deletion strains, locus YAL040C, strain CLN3, stronger effect = lower value 1 | S. cerevisiae deletion strains, locus YCL061C, strain MRC1 (second series), stronger effect = lower value 0.992 | [4] 0.997 | S. cerevisiae deletion strains, locus YDR363W, strain ESC2, stronger effect = lower value 1.01 | S. cerevisiae deletion strains, locus YER002W, strain NOP16, stronger effect = lower value 0.996 | [6] 0.987 | [11] 0.994 | S. cerevisiae deletion strains, locus YNL128W, strain TEP1, stronger effect = lower value 0.998 | [21] 1 | S. cerevisiae deletion strains, locus YNL175C, strain NOP13, stronger effect = lower value 0.997 | S. cerevisiae deletion strains, locus YNL197C, strain WHI3, stronger effect = lower value 0.982 | S. cerevisiae deletion strains, locus YNL224C, strain SQS1, stronger effect = lower value 0.995 | [23] 0.998 | S. cerevisiae deletion strains, locus YOR083W, strain WHI5 (second series), stronger effect = lower value 1.03 | [26] 0.999
